The text below walks through data of PubChem BioAssay (NCATS).

Test [1] is described as follows: qHTS Assay for Identifying Gametocytocidal Compounds (AID 743244). Further: potency means the concentration at half of the fitted maximal effect.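 On max response: on the % scale 0 is the no-effect control and ±100 the full control effect; actives lower the fluorescent signal which means gametocytes are killed.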 The conditions noted are these: P. falciparum 3D7 stage III-V gametocytes, alamarBlue, 72 h; max response: hits give low values. The method, boiled down: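 Using 20,000 stage III–V 3D7 gametocytes per well, compounds were incubated 72 h under 37 °C/5% CO2. Viability was then assessed by 24 h alamarBlue reduction, measured fluorometrically at 525/598 nm.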
A general note: qHTS replaces the single test concentration by a dilution series.

Test [2] can be described thus: qHTS assay for measurement of the activity of small molecule inhibitors on Zika virus induced Caspase-3 activity in human iPSC derived neural progenitor cells (hNPCs) (AID 1224857). Further: % of control where 0% means no effect; nearly all actives have a fitted effect of over 65% in size. The method in brief:
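After overnight (16–20 h) culture at 350 cells/well, hNPCs get compound, then ZIKV 2 FFU/cell one hour later. Six hours on, Caspase-Glo 3/7 is added and luminescence measured.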

Each structure is given as a SMILES string. Several values for one entry are separate records, joined by “and”; a condition that tells them apart may be missing. Identical values can stand only once. Results filed as inconclusive are left out. Unmarked numbers belong to inactive results. Activity calls are given as the source filed them. The call rests on the fitted dose curve; in most records, active means well fitted curve in the direction sought with a large enough effect; inconclusive means small, poorly fitted or top-dose-only effect, or another doubt; inactive means no such curve, though single readings can be large; an effect the other way counts as inactive or inconclusive.

For `CC(C)n1c(/C=C/[C@@H](O)C[C@@H](O)CC(=O)O)c(-c2ccc(F)cc2)c2ccccc21`, in test [1], the max response is -9.47%. In test [2], the Potency entry was “inactive”.

Regarding `Cn1c(=O)c2[nH]c(Br)nc2n(C)c1=O`, the max response in test [1] is -3.24%. Besides, in test [2], the Potency entry was “inactive”.

For the compound `OCc1ccccn1`, in test [1], the max response was -7.21%. Besides, in test [2], the Potency result was “inactive”.

With `Cc1c[nH]c2ccccc12`, the max response in test [1] was 0.215%. Moreover, the Potency entry in test [2] is “inactive”.

For `Cl/C(=C\n1cncn1)c1ccc(Cl)cc1Cl`, in test [1], the max response is -6.68%. Also, the Potency entry in test [2] is “inactive”.

With `CC(=O)NO`, the max response in test [1] was 6.13%. Besides, the Potency entry in test [2] is “inactive”.

For the compound `C#C[C@]1(OC(C)=O)CC[C@H]2[C@@H]3CCC4=C/C(=N/O)CC[C@@H]4[C@H]3CC[C@@]21CC`, the max response in test [1] is -2.23%. Besides, the Potency result in test [2] is “inactive”.

As for `C[N+]1(CC2COC(c3ccccc3)(C3CCCCC3)O2)CCCCC1` (stereo unspecified), the Potency in test [1] was 11.2 µM (active). Besides, in test [2], the Potency entry is “inactive”.

On to `CC(=O)Nc1ccc(OC(=O)c2ccccc2OC(C)=O)cc1`, for which, in test [1], the max response is 12.6%. Further, in test [2], the Potency result is “inactive”.

For `Cc1cc(NS(=O)(=O)c2ccc(N)cc2)nc(C)n1`, the max response in test [1] was 18.7%. In addition, the Potency entry in test [2] is “inactive”.

Consider `CN1CCN(C2=Nc3cc(F)ccc3Cc3ccccc32)CC1`, for which the max response in test [1] was 29%. Moreover, the Potency entry in test [2] was “inactive”.

For `O=C(NCCc1c[nH]c2ccccc12)c1cccnc1`, the max response in test [1] was -3.02%. In addition, the Potency entry in test [2] was “inactive”.

As to `COc1ccc(/C=N/NC(=O)c2ccncc2)cc1OC`, the max response in test [1] is -3.84%. Further, the Potency result in test [2] is “inactive”.

As to `COP(=O)(OC)OC(c1ccc(Cl)cc1)P(=O)(OC)OC` (stereo unspecified), the max response in test [1] is 0.577%. Further, the Potency entry in test [2] is “inactive”.

`CCOCCn1c(N2CCCN(C)CC2)nc2ccccc21`: in test [1], the max response was -5.27%. For the same compound, in test [2], the Potency result is “inactive”.

On to `CC(=O)NC(=O)c1ccccc1O`, for which the max response in test [1] is -9.03%. For the same compound, in test [2], the Potency entry was “inactive”.

For the compound `Nc1nc(-c2ccccc2)c(Br)c(=O)[nH]1`, in test [1], the max response was -0.157%. Further, the Potency entry in test [2] is “inactive”.

For the compound `NS(=O)(=O)c1cc(C(=O)O)cc(N2CCCC2)c1Oc1ccccc1`, in test [1], the max response is -3.9%. Further, the Potency result in test [2] is “inactive”.

`CCCCN1C[C@H](O)[C@@H](O)[C@H](O)[C@H]1CO`: the max response in test [1] was 2.05%. Besides, in test [2], the Potency result is “inactive”.

For `CCN[C@@H]1C[C@H](N)[C@@H](OC2OC(CN)=CCC2N)[C@H](O)[C@H]1O[C@H]1OC[C@](C)(O)[C@H](NC)[C@H]1O` (stereo partly specified), the max response in test [1] was 13.5%. The activity change, negative = inhibition in test [2] is 22% [at 0.568 µM].

For `CCCCCCCCCCCCCC[N+](C)(C)Cc1ccccc1`, the Potency in test [1] was 8.91 µM (active). Also, in test [2], the Potency result is “inactive”.

Turning to `FC1(F)C(F)(F)C(F)(F)C2(F)C(F)(F)C(F)(F)C(F)(F)C(F)(F)C2(F)C1(F)F` (stereo unspecified), the max response in test [1] was -4.02%. Further, in test [2], the Potency entry is “inactive”.

Take `CCN(CC)CCNC(=O)c1cc(Br)c(N)cc1OC`: the max response in test [1] is -8.23%. In addition, the Potency entry in test [2] was “inactive”.

With `CCN(CC)CCOc1ccccc1C(=O)CCc1ccccc1`, the max response in test [1] is -3.28%. Besides, in test [2], the Potency entry was “inactive”.

In the case of `CCc1nn(CCCN2CCN(c3cccc(Cl)c3)CC2)c(=O)n1CCOc1ccccc1`, in test [1], the max response is -8.53% and -14%. Moreover, the Potency result in test [2] is “inactive”.

As to `C[C@@]12C(=O)OC(=O)[C@]1(C)C1CCC2O1`, the max response in test [1] was -5.31%. The Potency entry in test [2] is “inactive”.

In the case of `CN(C)CCC[C@@]1(c2ccc(F)cc2)OCc2cc(C#N)ccc21`, the max response in test [1] is -8.84%. In addition, the Potency entry in test [2] was “inactive”.

Take `CCCCC(CC)CN1CN(CC(CC)CCCC)CC(C)(N)C1` (stereo unspecified): in test [1], the max response was 4.3%. In addition, in test [2], the Potency result is “inactive”.

For `O=C(Nc1cccc(C2=NCCN2)c1)Nc1cccc(C2=NCCN2)c1`, the max response in test [1] was -7.84%. Further, the Potency result in test [2] is “inactive”.

For `CCCCCCCCCCC[C@@H](C[C@@H]1OC(=O)[C@H]1CCCCCC)OC(=O)[C@H](CC(C)C)NC=O`, the max response in test [1] is -7.75%. For the same compound, the Potency result in test [2] was “inactive”.

On to `CCO[C@@H]1O[C@H](C(COCc2ccccc2)OCc2ccccc2)[C@H](OCc2ccccc2)[C@H]1O` (stereo partly specified), for which the max response in test [1] is -9.56%. Besides, the Potency result in test [2] was “inactive”.

`CC(C)Nc1cccnc1N1CCN(C(=O)c2cc3cc(NS(C)(=O)=O)ccc3[nH]2)CC1`: in test [1], the max response is -8.7%. Further, the Potency entry in test [2] is “inactive”.

Regarding `CC(C)(C)NCC(O)COc1cccc2c1C[C@H](O)[C@H](O)C2` (stereo partly specified), the max response in test [1] is -0.0039%. The Potency entry in test [2] is “inactive”.

As for `O=C(NC1CCN(CCc2c[nH]c3ccccc23)CC1)c1ccccc1`, the max response in test [1] was -6.9%. Also, the Potency entry in test [2] is “inactive”.

As for `O=[N+]([O-])c1cccc(S(=O)(=O)NCCNS(=O)(=O)c2cccc([N+](=O)[O-])c2)c1`, the max response in test [1] was 1.36%. In addition, the Potency entry in test [2] is “inactive”.

With `CC(C)[C@@H]1CC[C@@H](C)CC1=O`, in test [1], the max response is -7.98%. Moreover, the Potency entry in test [2] was “inactive”.

With `CCOc1cc(OCC)c(C(=O)CCC(=O)O)cc1OCC`, the max response in test [1] is 11%. For the same compound, in test [2], the Potency result was “inactive”.

For the compound `CN1CCN(CCC(=O)N2c3ccccc3Sc3ccc(C(F)(F)F)cc32)CC1`, the max response in test [1] is 2.75%. Also, the Potency entry in test [2] is “inactive”.
